# Assay results reported in PubChem BioAssay (EPA / NIEHS).
# Calls of active or inactive are those of the source. How the source made its calls: active means hit-call score of the fitted dose curve at least 0.9, where 1 is the maximum; inconclusive means response in the unintended direction; inactive means score below 0.9.
# Tested on: rat Monoamine Oxidase, MAO-A, Central (MAOAC), gene 29253
# Assay: NVS_ENZ_rMAOAC: NovaScreen (NVS) Enzymatic Assay for rat Monoamine Oxidase, MAO-A, Central (MAOAC) (AID 2283243);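 further: potency refers to inhibition seen as signal drop below DMSO baseline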
# Protocol: NVS_ENZ_rMAOAC is a biochemical, single-readout assay that uses extracted gene-proteins from Rat brain in a tissue-based cell-free assay. Measurements were taken 1.5 hours after chemical dosing in a 96-well plate.NVS_ENZ_rMAOAC is one of one assay component(s) measured or calculated from the NVS_ENZ_rMAOAC assay. It is designed to make measurements of enzyme activity, a form of enzyme reporter, as detected with scintillation counting signals by Lysate-based radiodetection technology.Data from the assay component NVS_ENZ_rMAOAC was analyzed into 1 assay endpoint. This assay endpoint, NVS_ENZ_rMAOAC, was analyzed in the positive analysis fitting direction relative to DMSO as the negative control and baseline of activity. Using a type of enzyme reporter, loss-of-signal activity can be used to understand changes in the enzymatic activity as they relate to the gene Maoa. Furthermore, this assay endpoint can be referred to as a primary readout, because this assay has produced multiple assay endpoints where this one serves a enzymatic activity function. To generalize the intended target to other relatable targets, this assay endpoint is annotated to the oxidoreductase intended target family, where the subfamily is monoamine oxidase.
# Binding assays used specific radioligands (tritiated, iodinated) with non-radioactive competitive displacement ligands in agonist or antagonist protocols (as indicated) and various reference compounds and inhibitors to titrate specific binding to receptors and transporters. Most enzyme assays (CYPs, kinases, phosphatases, proteases, HDACs) used recombinant protein and specific substrates (fluorescence mostly, some colorimetric and radioactive) and inhibitors, followed by a biochemical separation of substrate and product. All assays for the biochemical HTS were initially run in duplicate at a single concentration (10 uM for CYP450 assays and 25 uM for all others). […] Each assay was run with positive and negative controls, and concurrent controls on every plate. The follow-up (secondary) screen tested active chemical-pairs in concentration series, as well as a few additional assays not tested in the primary screen, some selected negative inactives, and several cases re-run in the concentration series for confirmatory purposes.
Compound,AC50,outcome
CN(C)C(=O)Nc1ccc(Cl)cc1,25 µM (active),
Nc1ccc([N+](=O)[O-])cc1,36.3 µM (active),
CCOc1cccc(C2(N3CCN(c4ccccc4)CC3)CCC(C)CC2)c1 (stereo not given),4.53 µM (active),
Nc1ccc(Cl)cc1N,,inactive
Oc1ccc2ccc3cccc4ccc1c2c34,0.255 µM (active),
Nc1ccc(N=Nc2ccccc2)cc1,10.6 µM (active),
Nc1ccc(Oc2ccc(N)cc2)cc1,11.3 µM (active),
[Cl-].[Cl-].[Hg+2],,inactive
O=C(N[C@H](c1ccccc1)[C@@H]1CN2CCC1CC2)c1c(Cl)ccc(C(F)(F)F)c1Cl,37.5 µM (active),
CN(C)c1ccc(C(=O)c2ccc(N(C)C)cc2)cc1,5.33 µM (active),
